# Measurements: PubChem BioAssay AID1478 (National Center for Advancing Translational Sciences (NCATS), 2009)
# Among all 200,000 compounds or so, about 860 (0.43%) were called active. This is one part of a sample in which actives are shown more often than they occur. Some compounds were tested as several samples or in several runs, with calls that do not always agree. A number with no mark means an inactive call. Calls follow the shape of the dose curve; as a rule, active = well fitted inhibition curve with a large enough effect; inconclusive = small, poorly fitted or top-dose-only effect; inactive = flat fitted curve, though single readings scatter.
# Target: Cruzipain (Trypanosoma cruzi) (UniProt P25779)
# Test: qHTS Assay for Promiscuous and Specific Inhibitors of Cruzain (with detergent); also: nearly all actives have a fitted effect of over 40% in size
# Conditions: purified cruzain, Z-FR-AMC fluorescence, 0.01% Triton
# Experimental: Cruzain (3.4.22.51) is a cysteine protease from the tropical parasite Trypanosoma cruzi. Dual qHTS experiment was performed against the NCGC compound collection in order to 1) identify novel inhibitors of the enzyme and 2) profile the compound collection for promiscuous inhibitors operating via colloidal aggregation (by performing detergent-free and detergent-containing comparison screens). Cruzain was assayed by the use of fluorogenic coumarin-based substrate Z-FR-AMC: proteolytic cleavage releases AMC, whose fluorescence is measured at 360 nm excitation and 450 nm emission. Purified cruzain was supplied by the labs of Prof. James McKerrow and Brian Shoichet, UC San Francisco.
# This assay had 0.01% Triton X-100 concentration. See also releated assay "qHTS Assay for Promiscuous and Specific Inhibitors of Cruzain (without detergent)" with 0.00005% Triton X-100.
# See following references for additional details:
# Assay Provider: Shoichet, Brian; University of California, San Fancisco
# Screening Center PI: Austin, C.P.
# Screening Center: NIH Chemical Genomics Center [NCGC]
# Buffer: 100 mM Sodium Acetate, pH 5.5, 5 mM DTT, Triton X-100 concentration: 0.01%.
# Buffer in columns 3 and 4 as negative control (no enzyme).
# Substrate solution: 2 uM final concentration of Z-FR-AMC (catalog number I-1160, Bachem) dispensed throughout the plate.
# Enzyme: 1.5 nM Cruzain final concentration in columns 1, 2, 5-48. Column 1 is neutral (100% activity). Column 2 contained titration of covalent inhibitor K11777, starting concentration 1 mM, then 1:2 dilution in duplicate).
# Three uL of enzyme or buffer were dispensed to 1536-well Greiner black solid bottom plates. Compounds and controls (23 nL) were transferred via Kalypsys PinTool. The plates were incubated for 15 min at room temperature, and then 1 uL of substrate solution was added to start the reaction. The plates were immediately transferred to and read 4 times every 30 seconds for 2 min on ViewLux High-throughput CCD imager (Perkin-Elmer) using 360 nm excitation and 450 nm emission fluorescence protocol. The fluorescence intensity difference between the third and the first time points (time lapse of 60 seconds) was used to compute reaction progress.
# Potency is read from the fitted curve at half-maximal effect.
# Cruzipain (Trypanosoma cruzi), sequence (P25779 123-467 limits assumed): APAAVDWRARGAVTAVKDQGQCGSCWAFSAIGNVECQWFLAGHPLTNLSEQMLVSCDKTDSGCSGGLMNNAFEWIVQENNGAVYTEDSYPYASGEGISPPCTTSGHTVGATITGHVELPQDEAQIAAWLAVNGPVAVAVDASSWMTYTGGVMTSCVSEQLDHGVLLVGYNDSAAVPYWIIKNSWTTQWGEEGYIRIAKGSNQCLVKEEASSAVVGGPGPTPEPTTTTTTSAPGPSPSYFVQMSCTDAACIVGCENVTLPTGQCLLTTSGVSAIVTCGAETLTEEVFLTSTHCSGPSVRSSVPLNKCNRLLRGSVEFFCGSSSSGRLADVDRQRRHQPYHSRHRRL
Structure (SMILES),"max response, negative = inhibition [%]",Potency
COC(=O)c1scc(-c2ccc(C)cc2)c1S(=O)(=O)Nc1cc(Cl)c(OC)cc1OC,-7.07,–
Cc1cccc(C(=O)NCC(=O)OCC(=O)N2CC3(C)CC2CC(C)(C)C3)c1 (stereo not drawn),–,14.1 µM (active)
CCOc1ccc(NC(=O)c2cc3c(=O)n(Cc4cccs4)ccc3nc2C)cc1,-4.36,–
O=C(C1COc2ccccc2O1)N(Cc1cccnc1)c1nc2c(F)cc(F)cc2s1 (stereo not drawn),-3.06,–
CCOc1ccc(/C=N/NC(N)=S)cc1,-18.1,–
Cc1cc(C(=O)COC(=O)CNC(=O)c2ccc(F)cc2)c(C)n1Cc1ccco1,–,14.1 µM (active)
CNC(=O)c1cc2c(ccc3ccccc32)oc1=N,–,28.2 µM (active)
O=C1CCCc2cc(S(=O)(=O)N3CCCC(C(=O)NCc4ccccc4)C3)ccc2N1 (stereo not drawn),-1.43,–
COc1ccccc1-n1c(-c2ccc(C)cc2)cn2c3c(=O)n(C)c(=O)n(C)c3nc12,0.477,–
COC(=O)c1ccccc1NC(=O)c1cc(-c2ccccc2O)no1,-8.5,–
COc1ccc(Cl)cc1NC(=O)COC(=O)C(CC(C)C)N1C(=O)C2CC=CCC2C1=O (stereo not drawn),–,12.6 µM (active)
COc1ccc(Cl)cc1NC(=O)Cn1c(=O)c2ccccc2n2nncc12,-4.81,–
COc1ccc(N2C(=O)CSC23C(=O)N(Cc2cccc(F)c2)c2ccccc23)cc1Cl (stereo not drawn),-6.49,–
CC(=O)Nc1cc(C(=O)NCc2ccc(F)cc2Cl)ccc1Sc1ccc(Cl)cc1,1.77,–
COc1cc(NC(=O)c2cc(C3CC3)nc3c2c(C)nn3-c2ccccc2)cc(OC)c1,-4.38,–
COc1cc(-c2noc(-c3ccc(N4CCCC4)c([N+](=O)[O-])c3)n2)cc(OC)c1OC,-7.32,–
CCN1CCN(C(c2ccc(C)cc2)c2c(O)cc(C)n(Cc3ccco3)c2=O)CC1 (stereo not drawn),0.51,–
CC(=O)NC1=NN(C(C)=O)C(C)(c2ccc(C)cc2)S1 (stereo not drawn),-0.836,–
O=C(CS(=O)(=O)c1cccc2nsnc12)N1CCN(c2cccc(Cl)c2)CC1,-2.29,–
O=C(NCCCO)C(=O)Nc1c2c(nn1-c1ccc(F)cc1)CSC2,-6.19,–
CC(=O)c1cccc(Nc2ccc3cc(S(=O)(=O)N4CCC(C)CC4)ccc3n2)c1,-2.76,–
CC(C)(C)c1ccc(C(=O)Nc2ccc3c(c2)CCCN3C(=O)c2cccs2)cc1,-4.1,–

Structure (SMILES),"max response, negative = inhibition [%]",Potency
CC(C)C[C@H](NC(=O)[C@@H]1O[C@H]1C(=O)O)C(=O)NCCCCN=C(N)N,–,0.0562 µM (active)
CCCNC(=O)c1ccc2c(c1)ncn2-c1ccc(C)cc1C,0.948,–
CCOC(=O)C1CCN(C(c2ccc(F)cc2)c2sc3nc(-c4ccco4)nn3c2O)CC1 (stereo not drawn),-3.73,–
Cc1ccc(NC(=O)c2cc(S(=O)(=O)NCCC3=CCCCC3)ccc2F)cc1C,1.53,–
COc1ccccc1CNC(=O)c1ccc(CS(=O)c2ccccc2Cl)o1 (stereo not drawn),-8.94,–
Cc1ccc(-c2cc(C(=O)Oc3ccccc3Cl)no2)cc1C,-5.97,–
COc1ccc(C(=O)N2CC3(C)CC2CC(C)(C)C3)cc1OC (stereo not drawn),-2.5,–
Clc1ccccc1CSc1nnc(-c2ccco2)c(-c2ccco2)n1,–,25.1 µM (active)
CCc1nc(-c2cc(S(=O)(=O)N3CCN(c4ccc(OC)cc4)CC3)ccc2OC)no1,-3.17,–
Cn1c(C(=O)NCCCN2CCN(c3cccc(Cl)c3)CC2)cc2c(=O)n(C)c3ccccc3c21,-27.7,–
Cc1ccccc1-c1nc(SCC(=O)N(C)c2ccccc2)c2c(=O)n(C)c(=O)n(C)c2n1,0.835,–
COc1cc(NC(=S)NCCSc2ccc(C)cc2)cc(OC)c1,–,2 µM (active)
CCN(CC)CCNc1ncnc2c1cnn2-c1cc(Cl)ccc1C,0.243,–
O=C(NCCN1CCN(Cc2ccccc2)CC1)c1cc2c(=O)[nH]c3ccccc3c2s1,-12.6,–
CC(=O)c1ccc(NC(c2ccc(F)cc2)c2nnc(-c3ccccc3)o2)cc1 (stereo not drawn),-5.26,–
O=c1cc2nc(-c3ccccc3)nc(SCCOc3ccc(Cl)cc3)n2[nH]1,0.045,–
COC(=O)c1sccc1S(=O)(=O)N(CC(=O)Nc1ccc(C)c(F)c1)c1ccc(C)c(C)c1,-3.08,–
Cc1ccc(C(=O)COC(=O)C(Cc2c[nH]c3ccccc23)NC(=O)c2ccc(Br)cc2)cc1 (stereo not drawn),-0.996,–
Cc1ccccc1OCC(=O)NCC(=O)OCC(=O)c1ccc2ccccc2c1,–,5.01 µM (active)
Cc1ccccc1CNC(=O)c1cccc(NC(=O)c2nsc3ccccc23)c1,-4.52,–
CCOc1ccc(CNC(=O)C2CCCN(c3nnc(C)c4c(C)n(-c5ccccc5)nc34)C2)cc1 (stereo not drawn),-6.21,–
CCOc1cc(-c2nnc(SCC(=O)NC3CCCCC3)nc2-c2ccc(OC)c(OCC)c2)ccc1OC,0.915,–

Structure (SMILES),"max response, negative = inhibition [%]",Potency
Clc1ccccc1CSc1nncn2c1cc1occc12,-2.67,–
COc1ccc(Cn2c(=O)c3oc4ccccc4c3n(CC(=O)Nc3ccc(F)cc3F)c2=O)cc1,-0.479,–
CNc1nc(SC)nc(N(C#N)CC(=O)OC)n1,–,17.8 µM (active)
O=C(CCS(=O)(=O)c1ccc2c(c1)NC(=O)CO2)Nc1cccc(C(F)(F)F)c1,-1.23,–
COC(=O)C(C)N(C#N)c1nc(C)nc(C)n1 (stereo not drawn),4.3,–
c1ccc2cc3c(NCCN4CCOCC4)ccnc3cc2c1,–,28.2 µM (active)
CCOC(=O)c1c(S(=O)(=O)NCC(=O)Nc2ccc(Cl)c(C(F)(F)F)c2)c(C)n(C)c1C,-11.4,–
CNc1ccc(-c2nc(-c3ccco3)no2)cc1[N+](=O)[O-],-3.84,–
Cc1ccc(-c2cnc(C3CC3)o2)cc1S(=O)(=O)Nc1cccc(C)c1C,-6.32,–
COc1ccc(-c2nc3scc(CCNS(=O)(=O)c4cc(F)ccc4OC)n3n2)cc1OC,-6.79,–
O=S(=O)(c1ccccc1)c1nc(-c2ccc(Cl)cc2Cl)oc1N1CCCCC1,-15.9,–
Cc1ccc(-c2noc(-c3nnn(-c4cccc(C(F)(F)F)c4)c3N)n2)cc1,0.534,–
O=C1OC(/C=C/c2ccccc2)=NC/1=C/c1ccco1,–,3.98 µM (active)
CCOc1ccc(CNC(=O)C2CCCN(S(=O)(=O)N(CC)c3ccc(OCC)cc3)C2)cc1 (stereo not drawn),3.48,–
O=C(CNC(=O)c1ccco1)OCC(=O)c1ccccc1,-1.99,–
O=C(CSc1nc2nccnc2c(=O)n1CCc1c[nH]c2ccccc12)Nc1ccccc1F,-2.4,–
O=C(NCc1ccc2c(c1)CCN2C(=O)c1ccccc1)c1ccccc1,1.91,–
O=C(NCc1ccccn1)c1cc(-c2ccccc2Cl)on1,-2.6,–
COCCNC(=O)COc1ccccc1C,1.74,–
c1ccc(-c2nnc(SCc3nc4ccccc4[nH]3)o2)cc1,–,25.1 µM (active)
CC(Oc1ccc(Cl)cc1)C(=O)OCC(=O)Nc1ncc(Cl)cc1Cl (stereo not drawn),-4.76,–
COc1cccc(C(=O)NCC(=O)OCc2cc(=O)n3ccsc3n2)c1,-1.65,–

Structure (SMILES),"max response, negative = inhibition [%]",Potency
CSc1nn(Cc2cccc(C)c2)c(N)c1S(=O)(=O)c1ccccc1,-5.62,–
O=C(CSc1n[nH]c(-c2ccccc2)n1)N1CCCCC1,2.8,–
COc1cc(OC)cc(C(=O)Nc2cc3nn(-c4ccccc4)nc3cc2Cl)c1,6.82,–
COc1cccc(-c2cc(C(=O)Nc3ccc(C)cc3)[nH]n2)c1,-0.83,–
CCOC(=O)c1ccc(CSc2nnc3cc(C)c4ccccc4n23)cc1,-5.57,–
COc1cccc(-c2nnc3n(CCc4ccccc4)c(=O)c4ccccc4n23)c1O,-2.72,–
CCN(CC)S(=O)(=O)c1nnc(NC(=O)COc2ccccc2Cl)s1,-2.1,–
Cc1ccc(S(=O)(=O)NC(=O)COc2ccccc2C)cc1,-0.523,–
CCCCn1c(=N)c(S(=O)(=O)c2ccccc2)cc2c(=O)n3cccc(C)c3nc21,0.669,–
Cc1nn(C(=O)c2c(F)cccc2F)c(C)c1S(=O)(=O)N1CCOCC1,0.43,–
Cc1cccc(NC(=O)/C(=C\c2ccco2)NC(=O)c2ccccc2)c1,-5.18,–
Cc1ccc(C)c(NC(CC(=O)c2ccccc2)C(=O)OCC(=O)c2cccs2)c1 (stereo not drawn),-3.94,–
O=C(CCOc1ccccc1)N(Cc1cccnc1)c1nc2ccc(Cl)cc2s1,-5.3,–
COc1cc(OC)c(N(C)C(=O)c2cc3c(=O)oc4ccccc4c3s2)cc1Cl,-0.489,–
Oc1c(Cl)cc(Cl)c(Cl)c1Cc1c(O)c(Cl)cc(Cl)c1Cl,-22.8,25.1 µM (active)
Cc1cccc(C(=O)NCCCN2CCCC2=O)c1,6.06,–
c1cncc(-c2nc(N3CCNCC3)c3ccccc3n2)c1,-1.38,–
COCCn1c(SCC(=O)c2cc(C)ccc2C)nc2cc(C(=O)NC3CCCC3)ccc2c1=O,-0.0872,–
Cc1ccc(-n2c(SCC(=O)Nc3ncc(Cl)cc3Cl)nc3ccccc32)cc1,0.0613,–
Cc1cc(C)nc(N(C#N)CC(=O)Nc2ccccc2)n1,7.7,–
CC(=O)Nc1ccc(NC(=O)C2CCCN(S(=O)(=O)c3ccc4c(c3)CCCC(=O)N4)C2)cc1 (stereo not drawn),-1.66,–
